# Assay results: article PMC4151992
# What was measured:
# Assay in all cases: cross-link between two proteins
# [1] = target: Small ribosomal subunit protein eS1A (UniProt P33442)
# [2] = target: Small ribosomal subunit protein eS4A (UniProt P0CX35)
# [3] = target: Small ribosomal subunit protein eS6A (UniProt P0CX37)
# [4] = target: Small ribosomal subunit protein eS7A (UniProt P26786)
# Small ribosomal subunit protein eS7A, sequence (P26786 whole entry): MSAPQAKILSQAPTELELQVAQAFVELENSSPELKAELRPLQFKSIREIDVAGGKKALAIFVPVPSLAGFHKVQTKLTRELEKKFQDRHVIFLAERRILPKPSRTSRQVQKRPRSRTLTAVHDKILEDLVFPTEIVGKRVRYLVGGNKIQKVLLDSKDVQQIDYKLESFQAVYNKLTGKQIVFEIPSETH
# Small ribosomal subunit protein eS1A, sequence (P33442 whole entry): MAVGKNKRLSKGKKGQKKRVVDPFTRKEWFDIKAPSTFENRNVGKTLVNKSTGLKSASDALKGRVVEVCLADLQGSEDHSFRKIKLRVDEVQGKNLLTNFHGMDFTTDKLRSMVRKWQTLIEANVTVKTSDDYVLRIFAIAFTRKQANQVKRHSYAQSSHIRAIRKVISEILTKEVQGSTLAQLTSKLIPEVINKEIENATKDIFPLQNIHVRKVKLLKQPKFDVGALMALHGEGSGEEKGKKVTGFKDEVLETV
# Small ribosomal subunit protein eS4A, sequence (P0CX35 whole entry): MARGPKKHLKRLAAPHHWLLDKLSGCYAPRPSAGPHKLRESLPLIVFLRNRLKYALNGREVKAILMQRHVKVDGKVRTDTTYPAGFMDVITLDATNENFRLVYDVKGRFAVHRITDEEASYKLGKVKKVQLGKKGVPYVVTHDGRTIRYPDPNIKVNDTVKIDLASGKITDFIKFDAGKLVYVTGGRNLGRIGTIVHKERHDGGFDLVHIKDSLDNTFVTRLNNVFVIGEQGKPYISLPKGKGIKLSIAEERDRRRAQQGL
# Small ribosomal subunit protein uS8A, P0C0W1, sequence (P0C0W1 whole entry): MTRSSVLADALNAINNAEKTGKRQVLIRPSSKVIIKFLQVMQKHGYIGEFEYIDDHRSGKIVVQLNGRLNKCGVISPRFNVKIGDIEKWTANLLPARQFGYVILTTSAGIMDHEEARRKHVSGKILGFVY
# Small ribosomal subunit protein eS6A, sequence (P0CX37 whole entry): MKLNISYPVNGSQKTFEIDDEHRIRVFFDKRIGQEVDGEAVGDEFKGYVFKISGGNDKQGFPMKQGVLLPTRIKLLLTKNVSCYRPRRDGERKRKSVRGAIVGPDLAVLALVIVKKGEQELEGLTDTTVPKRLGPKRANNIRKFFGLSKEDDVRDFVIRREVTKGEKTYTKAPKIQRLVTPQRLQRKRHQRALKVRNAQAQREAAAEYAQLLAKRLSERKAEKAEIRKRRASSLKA
substance,measurement,setting,value
"Small ribosomal subunit protein uS11A, P06367",listed as a hit,[1],yes
"Small ribosomal subunit protein eS24A, P0CX31",listed as a hit,[2],yes
"Small ribosomal subunit protein eS4A, P0CX35",listed as a hit,[3],yes
"Small ribosomal subunit protein uS8A, P0C0W1",listed as a hit,[4],yes
